Source: ChEMBL document CHEMBL3988442, “University of Dundee, Small-Polar-MMV Screening Library” (2021)
Hit rate of the full screen: of about 69,000 compounds, about 950 (1.4%) showed an effect of 50% or more. The sample as a whole holds a higher share of strong results than the screen did.

Tested on: Mycobacterium tuberculosis
Test: Cornell M. t heat shock assay; also: in the data most compounds retested in dose-response had high values
Format: functional, organism-based
Parameters: dose or concentration left out as unconfirmed

Structure (SMILES)	Percent Effect [%]
C1CC(CN2C[C@H]3CC[C@@H]2CN(Cc2nnc(C4CC4)o2)C3)C1	16.6
CCNC(=O)NCc1nn(CCN2CCCC2)c(=O)c2ccccc12	41.46
CC(C)N1CCN(c2ccc3ccc(C(=O)NC4CCCC4)cn23)CC1.O=C(O)C(F)(F)F	67.57
Cc1ccc(C(C)N(C)Cc2nc3c(cnn3C)c(=O)[nH]2)cc1 (stereo not drawn)	36.86
Cc1cccc(CN2C[C@@H]3COC[C@]3(COCC(=O)N(C)C)C2)n1.O=C(O)C(F)(F)F.O=C(O)C(F)(F)F	-9.127
CCOCC1CN(Cc2ccco2)Cc2nccn2C1.O=C(O)C(F)(F)F (stereo not drawn)	-9.1
COc1ccc(NC(=O)C2OC(c3cccs3)=NN2C(C)=O)cc1OC (stereo not drawn)	54.99
CN(C)CCN1CCO[C@@H]2CN(C(=O)c3cccs3)CC[C@@H]2C1.O=C(O)C(F)(F)F.O=C(O)C(F)(F)F	-0.5819
COc1ccccc1CN1CC(OC)CN(C(=O)CC(C)C)CC1=O (stereo not drawn)	-13.24
COc1nc2c(cc1C(=O)N(C)Cc1[nH]nc3c1CCC3)CCC2	0.3103
CC(NCCCN1CCCC1=O)c1cc(Br)ccc1F (stereo not drawn)	13.95
CC(C)(C)OC(=O)NCC1CCCCN1Cc1ccncc1 (stereo not drawn)	24.03
Fc1ccc(OCc2nnc([C@H]3CCN(Cc4ccncc4)C3)o2)cc1	43.75
COc1ccc(CNCC2CCN(c3ccccc3OC)C2)cc1O (stereo not drawn)	2.532
O=C(NCCc1cccnc1)c1nc2c(s1)CCCN2C(=O)C1CC1.O=C(O)C(F)(F)F	31.31
CCN(CC)c1ccc2ccc(C(=O)N3CCCCO3)cn12.O=C(O)C(F)(F)F	56.41
Cc1cccc2c1OCCC2NCc1c(C)nn(C)c1N(C)C (stereo not drawn)	-4.09
Clc1ccccc1C1(c2ccnc(C3CCCC3)n2)CCNCC1	57.06
CCc1c(C)sc(NC(=O)CN2CCN(CC)CC2)c1C(=O)OC	103.2
COCC(=O)NCc1cc(=O)n2c(n1)CN(CC1CCOC1)CCC2.O=C(O)C(F)(F)F (stereo not drawn)	-14.54
Cc1noc([C@H]2C[C@@H]3CCN(c4nnc(C)s4)C[C@H]3O2)n1.O=C(O)C(F)(F)F	1.861
Cn1cc(N2CC3(CCN(Cc4nccs4)CC3)OCC2=O)cn1.O=C(O)C(F)(F)F	-26.5
c1cnc(N2CCC(c3n[nH]c4ncccc34)C2)nc1 (stereo not drawn)	-8.956
O=C(Nc1nc2c(s1)CCC2)NC1CCCC1	7.852

Structure (SMILES)	Percent Effect [%]
CCc1c(C)sc2ncnc(N3CC[C@@H](N4CCOCC4)[C@H](O)C3)c12	11.35
CCC(C)N1CCC2(CC1)CN(c1cncnc1)C(=O)CO2.O=C(O)C(F)(F)F (stereo not drawn)	-21.63
CN1CCCN(C(=O)c2cnsn2)c2cc(F)ccc21	-35.83
CC[C@@H]1N(Cc2ccc(C)o2)CCC[C@]12CCC(=O)N2CCOC.O=C(O)C(F)(F)F	-28.97
O=C(O)C(F)(F)F.c1cn2c(n1)CN(Cc1ccsc1)CC(Cn1cncn1)C2 (stereo not drawn)	-22.01
CCN(Cc1ccc(C(C)=O)cc1)CC1CCOCC1	5.377
Cn1ncc2c1CN(Cc1cccnc1)CC2COCC1CC1.O=C(O)C(F)(F)F.O=C(O)C(F)(F)F.O=C(O)C(F)(F)F (stereo not drawn)	-6.244
Cn1ncc(Cl)c1C(=O)N1CCC(c2nnsc2S(C)(=O)=O)CC1	-21.53
O=C1CCNc2ncc(-c3cccc(Cl)c3)cc2CN1C1CC1	61.09
O=C(O)C(F)(F)F.c1ncn(Cc2cnc3n2CCN(Cc2ccsc2)CC3)n1	-8.028
Cc1nc(C2CCCN2Cc2cc(Cl)c3c(c2)OCCO3)no1 (stereo not drawn)	57.05
COc1ccccc1Cc1cncc(N2CC(C(=O)O)C2)n1.Cl	2.257
Cc1cc2c(cc1CNC(Cc1cccs1)c1nccs1)OCO2.Cl (stereo not drawn)	5.172
CCc1cnc(N2CCC3(CCN(Cc4cccc(C)c4)C3=O)C2)nc1 (stereo not drawn)	-25.62
O=C(O)C(F)(F)F.c1ccc(N2CCC3(CCCN(c4ncccn4)C3)C2)nc1 (stereo not drawn)	-26.18
CC(C)n1nccc1NC(=O)CN1CCc2sccc2C1	-0.741
CCCNCc1ncc(C)c(OC)c1C	-10.29
COCC1c2nnn(CC3CC3)c2CCN1C(=O)c1cc(C)[nH]c1C (stereo not drawn)	70.57
Cc1ccc2c(c1)C(NCc1nccn1Cc1ccccc1)CCCO2 (stereo not drawn)	102
Fc1ccc(CNCCn2cccn2)cc1F	-1.295
CN1CCOC(CNCc2csc(C3CCCC3)n2)C1 (stereo not drawn)	51.17
Cc1nc(CN(C)C2CCN(CCCc3ccccc3)C2)no1 (stereo not drawn)	-13.87
CN(C)CC(=O)N1CCc2sc(C(=O)N3CCN(C)CC3)cc21	17.23
Cl.c1cc(CNCc2ccc(Cn3cncn3)cc2)c2c(c1)OCCO2	-1.246

Structure (SMILES)	Percent Effect [%]
COc1cccc(C(NCc2ccc(SC)cc2)c2nccn2C)c1 (stereo not drawn)	112.8
NC(=O)c1ccc(S(=O)(=O)NCCc2ccccn2)cc1	2.755
CN[C@H]1CC[C@]2(CC1)CNC(=O)c1cc(C)ccc1O2	-8.947
CC(N)Cc1ccccc1Sc1ccccc1.O=C(O)/C=C\C(=O)O (stereo not drawn)	31.83
CCOc1ccnc(N2CCN(Cc3ncccc3C)CC2)n1	17.62
COc1ccc(C2CCCN2S(=O)(=O)N(C)C)cc1 (stereo not drawn)	-0.3722
C[C@H]1CN(c2ccccn2)C[C@@]12CCN(c1cccnc1)C2=O.O=C(O)C(F)(F)F.O=C(O)C(F)(F)F	11.35
O=C(O)C(F)(F)F.O=C(O)C(F)(F)F.O=C(c1ccnnc1)N1CCN2C[C@H](OCc3cccnc3)C[C@H]2C1	-1.051
O=C(N1CCCC1)N1CCC2(CC1)CN(c1cccnc1)C(=O)CO2.O=C(O)C(F)(F)F	-4.597
Clc1ccc(C2(CNC3=NCCN3)CCCC2)cc1.I	20.92
COc1cc(C#N)ccc1OC12CCCN(CC1)C2 (stereo not drawn)	-7.079
Cc1cc(NCCNc2ncccc2C)n2nc(C)cc2n1	16.17
CC(=O)N1C[C@@H]2CC[C@H](C1)N(C(=O)CCc1n[nH]c3c1CCCC3)C2	-1.596
c1[nH]c(CC2CCCC2)nc1CN1CCCC2(CCOC2)C1 (stereo not drawn)	-0.6443
Fc1cnc(N2CCCC3(CN(Cc4ccncc4)CCO3)C2)nc1.O=C(O)C(F)(F)F.O=C(O)C(F)(F)F (stereo not drawn)	10.78
Cc1cc(O)c(OCC(=O)/N=c2\[nH]c(C)c(C)s2)cn1	14.69
O=C(O)C(F)(F)F.O=S1(=O)c2ccccc2C2(CCN(Cc3ccccc3)C2)N1CC1CC1 (stereo not drawn)	20.71
Cc1ccccc1CNC(=O)Cc1c(C)nc2cc(=O)[nH]n2c1C	17.46
CO[C@H]1CCN(S(=O)(=O)c2cccnc2)[C@@H]2CN(CC3CC3)C[C@H]12.O=C(O)C(F)(F)F.O=C(O)C(F)(F)F	2.331
c1coc(-c2nc3c(c(NCc4n[nH]c5c4CCC5)n2)CCNCC3)c1	-50.31
CN(C)C(=O)N1C[C@@H]2CC[C@H](C1)N(S(=O)(=O)c1cccnc1)C2	-21.11
Cc1noc(C)c1CN1CC[C@H]2[C@@H]1CCC(=O)N2CC1CCOCC1.O=C(O)C(F)(F)F	19.97
CCn1ccc(-c2cc(NCCCOc3cccc(C)c3)nc(C)n2)n1	104.2
O=C(O)C(F)(F)F.O=C(O)C(F)(F)F.c1cncc(-c2ccc3c(c2)CCC32CCN(Cc3nccs3)CC2)c1	74.6

Structure (SMILES)	Percent Effect [%]
Cl.c1nnc(Nc2cncc(C3CCCN3)n2)s1 (stereo not drawn)	104.6
CN(C)C(=O)N1CCC[C@]2(C(=O)N(C)C)CN(c3ccccn3)C[C@@H]2C1.O=C(O)C(F)(F)F	-29.23
COc1ccc(CN2C[C@H]3CN(c4ccsc4)C(=O)[C@H]3C2)cc1.O=C(O)C(F)(F)F	16.76
Cc1ccc(N2CCC(c3cc(Cc4ccccc4)n[nH]3)CC2)nn1	6.303
Cc1nc(NC2CCCC2)cc(C2CCN2C(=O)c2ccccn2)n1 (stereo not drawn)	-9.873
CCOCCCNC(=O)c1cn(C(C)(C)C)c2ncccc12	48.73
C[C@@H]1CN(Cc2ccoc2)C[C@]12CCN(CC(=O)N(C)C)C2=O.O=C(O)C(F)(F)F	10.48
Cc1csc(C2(NCc3csc(C4CC4)n3)CCCC2)n1	41.22
Cc1nc(Nc2nnc(C)s2)cc(C2CCCN2C2CCCC2)n1 (stereo not drawn)	-11.05
CN(C)C(C(=O)N1CCC(N2CCSCC2)CC1)c1ccccc1F (stereo not drawn)	64.18
CC(C)NC(=O)c1nc2c(s1)CCCN2Cc1ccccc1	16.22
CCc1nc(CN2CCCN(Cc3noc(C4CC4)n3)CC2)cs1	67.89
CCCC(O)CN1CCC(=O)N(Cc2ccccc2)Cc2ccccc21 (stereo not drawn)	5.738
CCOCCNc1nc(C2CCCC2)nc2c1cnn2C	10.38
O=C(CSc1nnc(N2CCNCC2)s1)Nc1ccccc1.O=C(O)C(F)(F)F	-1.012
c1nnc(Nc2cncc(C3CCCN3CC3CC3)n2)s1 (stereo not drawn)	103.4
CC(=O)N1N=C(Cc2ccccc2)OC1C(=O)NCC(=O)OC(C)(C)C (stereo not drawn)	11.49
COC(=O)N1CCN(Cc2ccccc2Cl)CC1	-12.81
CC(C)c1cc(NCC(O)c2ccc(F)cc2)n2nccc2n1 (stereo not drawn)	13.68
Cc1cnc(CNc2c(F)cccc2-n2cccn2)o1	105
Cc1cc(C)n(-c2ccc(NCCNS(=O)(=O)c3ccccc3)nn2)n1	7.275
